Screening data: PubChem BioAssay, National Center for Advancing Translational Sciences (NCATS)
HPGD block: blocks human HPGD enzyme activity | P15428 | purified HPGD, NADH fluorescence kinetic, PGE2 substrate | Potency, µM, inactives show top-dose activity change, negative = inhibition, hits mostly inhibitors | actives 4.3% (n = 150,000); further: on the % scale 0 is the no-effect control and ±100 the full control effect
Target sequence (P15428 whole entry, looked up): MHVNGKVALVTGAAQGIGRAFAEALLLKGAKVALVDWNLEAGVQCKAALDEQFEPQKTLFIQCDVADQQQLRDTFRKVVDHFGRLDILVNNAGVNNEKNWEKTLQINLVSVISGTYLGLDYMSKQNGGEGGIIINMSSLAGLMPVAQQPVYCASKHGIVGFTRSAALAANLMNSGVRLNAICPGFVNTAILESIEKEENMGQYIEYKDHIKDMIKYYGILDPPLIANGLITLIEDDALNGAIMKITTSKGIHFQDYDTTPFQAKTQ
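NADH formation kinetics: reaction with 30 uM PGE2 and 1 mM NAD+ (final), 20 nM enzyme, Tris-HCl pH 8 with Tween 20, after 15 min compound preincubation at room temperature. Fluorescence change, last versus first of five reads.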
KDM4E inh: JMJD2E (human) inhibition. Potency, µM (series often up to 57.1 µM), inactives show top-dose activity change, negative = inhibition, most hits filed as inhibitors. actives 1.6% (n = 230,000). AID 2147. B2RXH2. JMJD2E catalytic domain, FDH-coupled NADH fluorescence (FDH is formaldehyde dehydrogenase);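 further: 0% = wells with enzyme and -100% = buffer wells without enzyme; nearly all actives have a fitted effect of over 50% in size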
Target sequence (B2RXH2 1-337 limits assumed): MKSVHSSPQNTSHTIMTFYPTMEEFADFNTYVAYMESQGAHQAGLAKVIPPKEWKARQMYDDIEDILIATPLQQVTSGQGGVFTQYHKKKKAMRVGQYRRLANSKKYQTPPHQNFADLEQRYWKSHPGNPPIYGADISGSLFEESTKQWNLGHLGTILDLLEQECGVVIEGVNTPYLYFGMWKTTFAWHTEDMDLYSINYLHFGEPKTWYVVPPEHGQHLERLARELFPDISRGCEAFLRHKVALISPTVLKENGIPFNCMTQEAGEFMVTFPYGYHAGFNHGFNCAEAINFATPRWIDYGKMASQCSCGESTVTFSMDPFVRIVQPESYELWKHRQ
HTT ATP protect: cytoprotection in Huntington HTT-Q103 PC12 cell model | PC12 HTT-Q103 induced, cytoprotection, ATP luminescence, 40 h | Potency, µM (top dose mostly 56.4 µM), for the others: cytoprotection (ATP increase), most hits filed as activators | actives 0.14% (n = 230,000); active means well fitted curve in the direction sought with a large enough effect; inconclusive means small, poorly fitted or top-dose-only effect, or another doubt; inactive means no such curve, though single readings can be large; an effect the other way counts as inactive or inconclusive; further: % of control where 0% means no effect; nearly all actives have a fitted effect of over 45% in size
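PC12 cells with ecdysone-inducible HTT exon 1 Q103-GFP, induced with 100 nM tebufenozide and co-treated with library compounds in a dose series (1536-well, 1500 cells/well). Cytoprotection read as ATP content by ATPlite luminescence.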
HttQ103 aggreg: reduces HttQ103-GFP aggregates in PC12 cells; PC12 HttQ103-GFP aggregates, Acumen cytometry, 40 h; actives 1.1% (n = 220,000); Potency, µM (top dose mostly 46.1 µM), for the others: at the highest dose activity change, negative = inhibition, hits mostly inhibitors; active means well fitted curve in the direction sought with a large enough effect; inconclusive means small, poorly fitted or top-dose-only effect, or another doubt; inactive means no such curve, though single readings can be large; an effect the other way counts as inactive or inconclusive; further: on the % scale 0 is the no-effect control and ±100 the full control effect; nearly all actives have a fitted effect of over 60% in size
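Aggregates are detected as GFP objects 1–25 µm with signal 6 STDEV over background in lysates of induced PC12 cells. These carry Huntingtin exon 1 with 103 glutamines fused to GFP under an ecdysone promoter; compounds titrated.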
LMNA splice mod: modulators of lamin A splicing; HeLa LMNA splicing GFP/RFP minigene ratio, 48 h; Potency, µM (series often up to 46.1 µM), for inactives: at the highest dose ratio change, negative = inhibition, most hits filed as inhibitors; actives 0.01% (n = 200,000); active means well fitted inhibition curve with a large enough effect in the signal ratio, with a control signal flat, not every such curve was filed as active; inconclusive means small, poorly fitted or top-dose-only effect, or effect the other way, or a change in a side signal; the % refers to the signal ratio; further: on the % scale 0 is the no-effect control and ±100 the full control effect
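Read-out is the ratio of GFP to DsRed2 object intensity, acquired by 488 nm laser-scanning cytometry on HeLa lamin A-EGFP minigene reporter cells. Compound incubation 48 hrs at 37 °C in Opti-MEM with 2% FBS; DMSO 0.5% final.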
ALDH1A1 block: inhibitors of human aldehyde dehydrogenase 1A1. P00352. Purified ALDH1A1, NADH fluorescence, propionaldehyde substrate. Potency, µM (doses to about 75.3 µM), for the others: top-dose activity, negative = inhibition, most hits filed as inhibitors. actives 7.3% (n = 220,000). AID 1030;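 further: plate controls were no enzyme wells and a reference inhibitor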
An asterisk follows results filed as active; ? = inconclusive; . = no result shown; [ ] = dose if it differs, or a comment. Hits are enriched below; roughly 9.2% of the tested compounds scored in any of these assays. Unless noted, the call rests on the fitted dose curve; in most records, active means well fitted inhibition curve with a large enough effect (not every such curve was filed as active); inconclusive means small, poorly fitted or top-dose-only effect, or another doubt; inactive means no such curve, though single readings can be large or run the other way. Potency means the concentration at half of the fitted maximal effect.

SMILES | HPGD block | KDM4E inh | HTT ATP protect | HttQ103 aggreg | LMNA splice mod | ALDH1A1 block
CC1CCCN(C(c2ccccc2)c2sc3ncnn3c2O)C1 (centres undefined) | . | -1.4% | 23.8%[10 µM] | -2.8%[9.22 µM] | . | -0.7%
Cc1ccc(O)c(C(CC(=O)N2CCCC2)c2ccccc2)c1 (centres undefined) | 7.08µM* | -1.9% | 10.1% | -3.0% | -4.3% | -6.9%
Cc1cccc(S(=O)(=O)c2cn(Cc3ccc(F)cc3)c3cc(N4CCOCC4)c(F)cc3c2=O)c1 | . | . | . | . | -20.9%[46 µM] | .
CCCCCCCNC(=O)c1ccc(N2CCC3(CC2)OCCO3)c([N+](=O)[O-])c1 | -13.6% | -7.6% | 2.6%[10 µM] | -6.9% | ? | 25.1µM*
CN1CCN(C(=O)C(N)Cc2ccccc2)CC1 (centres undefined) | . | -1.4% | 6.5%[10 µM] | 15.2% | ? | -0.6%
COc1ccc(-c2noc(N3CCN(c4cccc(C)c4C)CC3)n2)cc1OC | . | . | . | . | -14.6%[46 µM] | .
CC(C)C[C@@H](CC(=O)N[C@@H](CCC(=O)O)CC(=O)O)NC(=O)[C@@H]1CNCC[C@H]1NC(=O)C[C@H](CCCN)NC(=O)C[C@H](CO)NC(=O)[C@@H]1CCCC[C@H]1N | -6.4% | 3.0% | -0.8%[1.9 µM] | . | . | -2.1%
COCCOC(=O)C1=C(C)NC2(O)c3ccccc3C(=O)C12O (centres undefined) | . | 9.0% | -16.5% | -17.6% | . | 11.2µM*
Cc1ccc(N=C2C(=S)N(c3ccc(C)cc3)C(=N)N2/N=C/c2ccc(Cl)cc2)cc1 | 35.5µM* | -2.7% | 24.2%[10 µM] | -16.8% | -12.3% | ?
O=C(CSc1nnc2sc3ccccc3n12)c1ccco1 | 22.4µM* | -2.5% | -7.8%[10 µM] | -2.8% | 1.4% | 15.8µM*
N#C/C(=C\Nc1ccccc1O)c1nc2ccccc2o1 | -29.4% | 0.2% | -26.7%[10 µM] | 5.62µM* | ? | ?
COc1ccc(C(=O)C(CN2CCCC2)c2ccccc2)cc1 (centres undefined) | -7.9% | -4.8% | . | 15.7%[9.22 µM] | ? | 25.1µM*
COc1ccc(NC(=O)/C=C/c2cccc(F)c2)cn1 | -3.9% | -5.7% | . | -0.7% | ? | -2.7%
Cn1c(SCC(=O)N/N=C/C=C\c2ccccc2[N+](=O)[O-])nc2ccccc21 | -3.6% | -6.4% | 0.8%[10 µM] | 5.0% | -4.6% | 15.5%
N#Cc1cc2c(nc1SCC(=O)Nc1sc3c(c1C#N)CCC3)CCCCCC2 | -9.8% | 2.8% | -19.8% | -2.5% | 3.3% | 15.8µM*
CN(C(=O)Cn1nnc(-c2cccc(C(F)(F)F)c2)n1)C1CCCCC1 | -7.6% | -3.6% | 3.6% | -7.4% | 9.5% | 35.5µM*
CS(=O)(=O)N1CCC2(CC1)CN(c1ccccn1)C2 | ? | . | 15.3% | . | . | ?
COc1cccc(CN2CCN(Cc3nc(-c4cccc(F)c4F)oc3C)CC2=O)c1 | . | -5.1% | -7.7%[10 µM] | -10.1%[9.22 µM] | ? | 25.1µM*
CCN(CC)CC(=O)n1c2c(c3ccccc31)CCCC2 | -10.2% | ? | -3.0% | -8.4% | 9.5% | 31.6µM*
Cn1cnc2cc(NC(=O)c3ccco3)ccc21 | -9.1% | -4.6% | -73.3% | -0.6% | 5.0% | -63.7%
O=[N+]([O-])c1cccc(Cl)c1 | -7.2% | . | -5.3% | . | . | 25.1µM*
Cc1ccccc1/C=C/C1=NCCN1 | 4.8% | 17.8µM* | . | . | ? | ?
COc1ccc(C2N(C(=O)CN3CCOCC3)CCN2S(=O)(=O)c2ccccc2)cc1 (centres undefined) | -1.4% | 0.1% | -10.2% | -6.9% | 13.3% | -1.5%
COc1cc(OC)c(NC(=O)CCc2ccccc2)cc1Cl | 15.8µM* | 0.9% | -15.8% | 12.7% | 13.3% | -5.8%
CN(C)CCCN=C(N)N | -4.7% | . | -4.4%[10 µM] | . | . | 4.8%[13.5 µM]
CCOC(=O)C1=C(C)NC2=C(C(=O)c3ccccc32)C1c1ccc([N+](=O)[O-])o1 (centres undefined) | . | 8.5% | 8.9%[10 µM] | -7.9%[9.22 µM] | . | ?
